A selection: hits, their analogues and other compounds. The true share with any hit is near 19%.
TDP1 cell noCPT: qHTS for Inhibitors of human tyrosyl-DNA phosphodiesterase 1 (TDP1): qHTS in cells in absence of CPT; AID 686978, 2013; Potency, µM (highest dose often 46.2 µM), usual class: inhibitors; DT40 Tdp1-/- hTDP1 cells, no CPT, ATP luminescence, 48 h; actives 15% (n = 420,000); note: nearly all actives have a fitted effect of over 55% in size
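Stably hTDP1-transfected Tdp1-null chicken DT40 cells were treated with library compounds minus camptothecin and grown for at least 48 hr at 37 °C, after which cellular ATP was quantified by luminescence.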
HT1080 IDH1KD tx: HT-1080 IDH1 knockdown cell toxicity (counter line) | HT-1080 IDH1 knockdown viability, ATP luminescence, 48 h | Potency, µM (top dose mostly 46.1 µM), actives largely listed as cytotoxic | actives 2% (n = 360,000)
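Viability of IDH1-knockdown HT-1080 fibrosarcoma cells was assessed by CellTiter-Glo after 48 h at 37 °C with titrated compound; concentration-effect curves were classified by fit quality and response size.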
HT1080-NT tox: kills 2HG-producing HT-1080-NT fibrosarcoma cells. actives 1.6% (n = 360,000). Potency, µM (highest dose often 46.1 µM), most hits filed as cytotoxic. HT-1080-NT fibrosarcoma viability, CellTiter-Glo ATP luminescence, 48 h;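 note: NT is the 2HG producing partner of a matched IDH1 knockdown line; nearly all actives have a fitted effect of over 55% in size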
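Viability of the 2HG-overproducing fibrosarcoma line after 48 hours of compound exposure at 37 degrees C was determined by luminescence with CellTiter-Glo, and concentration-effect curves were then fitted and categorized.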
IL-1B inflam inh: blocks inflammasome-driven IL-1 beta release; AID 743279; actives 4.7% (n = 360,000); THP-1 LPS/ATP IL-1B secretion, AlphaLISA, 16 h; stronger effect = lower value; activity change, % at 57.5 µM; in the data active = activity change below about -50%; inconclusive = mostly about -30% to -49%
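THP-1 cells pretreated 1 hr with compounds (up to 57.5 uM final), then stimulated with LPS (250 ng/mL final) plus ATP (1.25 mM final); secreted IL-1B measured by AlphaLISA after 16 hr, decreased signal indicating inhibition.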
ELG1 repair inh: inhibitors of ELG1-dependent DNA repair in HEK293T cells. HEK293T ELG1-luciferase reporter, luminescence, 16 h; DNA damage induced by 5-fluorouridine. Potency, µM (doses to about 46.1 µM), hits mostly inhibitors. actives 2.3% (n = 330,000); note: nearly all actives have a fitted effect of over 55% in size
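In this reporter screen, reduction of luminescence relative to DMSO vehicle indicated activity. Compounds and 5-fluorouridine were added together to 2,000 cells per well, incubated for 16 hr at 37 °C, then developed with ONE-Glo.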
TDP1 cell CPT: growth inhibition of DT40 Tdp1-/-;hTDP1 cells with camptothecin (screen for TDP1 inhibitors) | chicken DT40 Tdp1-/-;hTDP1 cells + 20 nM CPT, ATP luminescence, 48 h | Potency, µM (series often up to 46.2 µM), actives largely listed as inhibitors | actives 12% (n = 420,000) | AID 686979; note: nearly all actives have a fitted effect of over 55% in size
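Chicken DT40 Tdp1-/- cells stably complemented with human TDP1 were seeded at 400 cells/well in medium containing 20 nM camptothecin, exposed to pin-transferred compounds, and grown at 37 °C for at least 48 hr. Viability was read as ATP luminescence.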
Numbers stand for hits; – = inactive; ? = inconclusive; · = not tested or not shown; ! = not confirmed by another sample. Unless noted, calls come from the whole dose curve; as a rule, active = well fitted curve in the direction sought with a large enough effect; inconclusive = small, poorly fitted or top-dose-only effect, or another doubt; inactive = no such curve, though single readings can be large; an effect the other way counts as inactive or inconclusive.

SMILES	TDP1 cell noCPT	HT1080 IDH1KD tx	HT1080-NT tox	IL-1B inflam inh	ELG1 repair inh	TDP1 cell CPT
Nc1ncnc2c1ncn2[C@@H]1O[C@@H]2COP(O)(=S)O[C@H]2[C@H]1O (some centres not stated)	–	·	·	·	·	–
Cc1ccc(-n2sc3ccccc3c2=O)cc1	3.26µM	?	?	-103.0	?	2.91µM
C=C[C@H]1CN2CC[C@H]1C[C@@H]2[C@@H](O)c1ccnc2ccccc12	?	–	–	–	–	?
O=Cc1c(C(=O)O)n(Cc2ccccc2F)c2ccccc12	–	–	?	–	?	–
CC(C)=CCc1c(O)cc2c(c1O)C(=O)CC(c1ccc(O)cc1)O2 (configuration not stated)	23.1µM	–	–	–	–	16.4µM
CCCC1(CC(C)CC)C(=O)NC(=O)NC1=O (configuration not stated)	–	–	–	–	·	–
Cc1cc(OC(C)C(=O)NCc2cccnc2)c2c3c(c(=O)oc2c1)CCC3 (configuration not stated)	–	–	–	–	?	–
c1csc(CN2CCC3(CCNCC3)CC2)n1	–	·	·	·	·	–
CCOC(=O)C1=C[C@@H](OC(CC)CC)[C@H](NC(C)=O)[C@@H](N)C1	–	·	·	·	·	–
CCC(=O)OC1(c2ccccc2)CCN(C)CC1	–	·	·	·	·	–
CC(NC(=O)CNC(=S)N(Cc1ccccc1)Cc1cccnc1)c1ccccc1 (configuration not stated)	?	–	–	–	–	?
CCC(COC(=O)NC)NC(=O)Oc1ccccc1 (configuration not stated)	–	–	–	–	–	–
CCC(C)/C=C(C)/C=C/C1=CC2=C(Cl)C(=O)C(C)(OC(C)=O)C(=O)C2=CO1 (configuration not stated)	?	–	–	–	–	14.6µM
Cc1cc([N+](=O)[O-])c2ccccc2[n+]1[O-]	0.0517µM	8.2µM	6.51µM	-98.6	?	0.0461µM
CCN(C[C@H]1N[C@@](CC)(C(=O)OC)[C@H]2C(=O)N(Cc3ccccc3)C(=O)[C@@H]12)C(=O)Nc1ccc(Cl)cc1	21µM	–	–	–	–	?
COC(=O)C1=C(c2ccc(-c3ccccc3)c(F)c2)C[C@@H]2CC[C@H]1N2C(=O)N1CCC(O)CC1	9.2µM	–	–	?	?	14.6µM
O=c1c2ccccc2[nH]c(=S)n1-c1ccc2c(c1)OCCO2	–	–	–	–	?	–
CCCC(=O)c1ccc(CP(=O)(OCC)OCC)o1	–	–	–	–	–	–
COC(=O)C1=C(c2cccc(C#N)c2)C[C@@H]2CC[C@H]1N2C(=O)N1CCC(C)CC1	23.1µM	–	–	–	–	16.4µM
O=S1(=O)OCCC(c2ccccc2)N1Cc1ccccc1 (configuration not stated)	–	–	–	–	–	?
NC(CP(=O)(O)O)C(=O)O (configuration not stated)	–	·	·	·	·	–
C=C1C(=O)O[C@@H]2C[C@@H](C)[C@@H]3C=CC(=O)[C@@]3(C)[C@@H](OC(=O)CC(=O)O[C@H]3[C@@H]4C(=C)C(=O)O[C@@H]4C[C@@H](C)[C@@H]4C=CC(=O)[C@]43C)[C@H]12	0.073µM	0.23µM	?	–	?	0.058µM
CC1CN(c2ccc([N+](=O)[O-])c3cccnc23)CC(C)N1 (configuration not stated)	23µM	–	–	–	–	–
C[C@H](NC(=O)N1C[C@H]2C[C@@H](C1)c1cccc(=O)n1C2)C(=O)Nc1ccccc1F	–	–	–	–	–	–
CN1CC(C(=O)c2ccc([N+](=O)[O-])cc2)C(c2ccc(Cl)cc2)C1 (configuration not stated)	?	–	–	·	–	?
SMILES	TDP1 cell noCPT	HT1080 IDH1KD tx	HT1080-NT tox	IL-1B inflam inh	ELG1 repair inh	TDP1 cell CPT
Cc1cccc(C)c1OP(N)(=O)OCC(F)(F)F (configuration not stated)	–	–	–	–	–	–
COC(=O)CC1(CC(=O)OC)C(=O)N(c2ccccc2)C(=O)N(c2ccccc2)C1=O	–	–	–	–	–	–
CCCSc1cc(OC)c(CCN)cc1OC	2.91µM	·	·	·	·	1.84µM
CN(Cc1ccccc1)C(=O)CN1CCCC1=O	–	–	–	–	–	–
ClCCN(CCCl)/C(=C\c1ccccc1)c1ccnc2ccccc12	3.55µM	·	·	·	·	5.62µM
COc1ccc(OC(=O)N(C)C[C@@H]2OCc3cnnn3CCCC(=O)N([C@@H](C)CO)C[C@H]2C)cc1	–	–	–	–	·	–
CCCCOP(=O)(c1ccc(N(C)C)cc1)C(O)c1ccc(C(C)C)cc1 (configuration not stated)	–	–	–	–	–	?
CCCCCSc1cc(OC)c(CCN)cc1OC	2.91µM	?	?	–	–	5.8µM
CCOP(=O)(OCC)C(NC(=O)CC(C)C)C(Cl)(Cl)Cl (configuration not stated)	–	–	–	–	–	–
CCOP(=O)(OCC)c1nc(-c2cccc3ccccc23)oc1N1CCOCC1	10µM	–	–	-73	?	?
CC1CCN(C(=O)CCl)CC1	16µM	–	–	?	–	?
O=C(O)CCn1cc(C=C2C(=O)NC(=O)NC2=O)c(-c2cc3ccccc3oc2=O)n1	–	–	–	–	–	–
Nc1ccc2nc3c(c(Cl)c2c1)CCCC3	?	?	?	–	?	–
Oc1ccc2c3c1O[C@H]1c4oc5ccccc5c4C[C@@]4(O)[C@@H](C2)N(CC2CC2)CC[C@]314	?	?	?	-64.8	–	?
CCN(CC)C(=O)C(C(=O)c1cccc([N+](=O)[O-])c1)n1cc(Cl)ccc1=O (configuration not stated)	?	–	–	–	–	–
NC(=O)c1cn(C2OC(CO)C(O)C2O)c2ncnc(N)c12 (configuration not stated)	0.016µM	0.12µM	0.33µM	-81!	0.1µM	0.0082µM
COC(=O)C1=C(c2cccc(OC)c2OC)C[C@@H]2CC[C@H]1N2C(=O)NCc1cccc2ccccc12	?	–	–	–	·	?
CCOC(=O)C(O)(c1ccc(N(C)C(=O)c2ccc(Cl)c(Cl)c2)cc1)C(F)(F)F (configuration not stated)	13µM	–	–	–	?	21µM
Cc1ccc2c(C)c3ccc4ccccc4c3c[n+]2c1	4.6µM	23µM	–	-66	·	3.7µM
O=c1c2ccccc2sn1-c1ccc(Cl)cc1	1.84µM	?	?	-105.5	·	2.06µM
CCCCn1c(O)c(C(C)=Nc2ccc(OCC)cc2)c(=O)[nH]c1=O	23.1µM	–	–	–	?	18.4µM
C=C(C)[C@@H]1[C@H]2OC(=O)[C@H]1[C@]1(O)C[C@H]3O[C@]34C(=O)O[C@H]2[C@]14C	–	–	–	–	·	–
O=c1[nH]c(O)c(/C=C2/C=CC(c3cc(Cl)ccc3Cl)=N2)c(=O)[nH]1	6.51µM	–	–	–	?	5.8µM

High-throughput results (PubChem)
